Here are results for 40 molecules from the supplement of paper PMC4954754.

± gives the uncertainty stated by the source.

This experiment deals with HEK293T-Rex XBP1-RLuc. Briefly: XBP1-RLuc splicing reporter activation, triplicate, relative to 500 nM thapsigargin (% of thapsigargin); higher = stronger IRE1/XBP1s reporter activation. The conditions noted are these: 6.8 µM; 18 h; screen: confirmation. As for the experimental part:
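HEK293T-Rex cells stably expressing the ERSE-firefly luciferase (BiP promoter, ATF6-preferring) or XBP1-splicing Renilla luciferase (IRE1/XBP1s) reporter, 1536-well plates, compound at 6.8 µM for 18 hr at 37 °C; luminescence read […] and expressed as % activation = 100*(compound - median DMSO)/(median 500 nM thapsigargin - median DMSO). Primary screen was single-pass; confirmation screen in triplicate (mean ± SD).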
For the molecule `Oc1ccccc1/C=N\Nc1nc2ccccc2o1`, the “XBP1-RLuc splicing reporter activation” value worked out at 19.1 ± 1.9.
Take `Nc1ccccc1NC(=O)c1ccc(Cl)cc1`: the “XBP1-RLuc splicing reporter activation” value turned out to be 10 ± 0.7.
For `C(=N/Nc1nnc2c(n1)[nH]c1ccccc12)/c1c[nH]c2ccccc12`, the “XBP1-RLuc splicing reporter activation” value is 9.3 ± 1.4.
Then `CC(C)c1ccc(/C=N\NC(=O)c2ccccc2)cc1`, with 6.81 ± 0.33.
Then `COc1cccc(C(=O)Nc2sc3c(c2C#N)CC(C)CC3)c1` (stereo not given), with 3.54 ± 0.93; and `Cc1ccc(C)c(/C=N/Nc2nncc3ccccc23)c1`, with 5.57 ± 0.69; and `Cc1cc(C)nc(/N=C(\N)Nc2ccc(OCc3ccccc3)cc2)n1`, with 78.3 ± 5.3.
For `O=C(Nc1ccc(O)cc1)c1c(O)c2c([nH]c1=O)CCCC2`, the “XBP1-RLuc splicing reporter activation” value was found to be 19 ± 0.94.
As for `CCCNC(=O)c1ccc2nc(-c3ccc4[nH]ccc4c3)sc2c1`, the “XBP1-RLuc splicing reporter activation” value is -0.994 ± 0.65.
Next, `N#C/C(=C/c1ccc(O)c(O)c1)c1nc2ccccc2[nH]1`: 10.3 ± 0.38; `CCN(CC)c1ccc2cc(-c3nc4ccccc4n3C)c(=O)oc2c1`: 9.31 ± 0.79.
Then `CN(C)c1ccc(C2C(C#N)=C(N)Oc3c2sc2ccccc32)cc1[N+](=O)[O-]` (stereo not given), with 9.04 ± 0.83.
Then `CN(C)c1ccc(C(=NO)c2ccc(N(C)C)cc2)cc1`, with 6.61 ± 1.1; and `Cc1ccc(NC(=S)NC(=O)C(=O)Nc2ccccc2)cc1`, with 58.6 ± 3.3.
As for `CCCCNC(=O)c1cc(-c2cccs2)on1`, the “XBP1-RLuc splicing reporter activation” value came out at 9.51 ± 1.7.
As to `CC(=O)Oc1cc(N2CCOCC2)c(OC(C)=O)c2c1C(=O)c1ccccc1C2=O`, the “XBP1-RLuc splicing reporter activation” value was found to be 8.79 ± 2.
Then `Cc1ccc(O)c(NC(=O)c2cc(-c3cccs3)on2)c1`, with 22.7 ± 1.2; and `CCOc1ccc2nc(NC(=O)c3ccn(C)n3)sc2c1`, with -1.23 ± 2; and `COc1ccc(C(=O)Nc2nnc(-c3cccs3)s2)cc1`, with 0.956 ± 0.85.
Next, `Oc1ccc(-c2csc(-c3cccnc3)n2)cc1O`: 15.2 ± 0.9; `Oc1ccc(/C=N/Nc2cccc3cccnc23)c(O)c1`: 26 ± 1.3; `Cc1ccc(O)c(NC(=O)c2cc(C(C)C)on2)c1`: 12.7 ± 0.5.
Turning to `CCOC(=O)c1sc(NC(=O)c2cccc3ccccc23)nc1C`, the “XBP1-RLuc splicing reporter activation” value turned out to be 2.85 ± 0.37.
Then `COc1ccccc1/C=C/C(=O)Nc1ccc(Cl)cn1`, with -1.93 ± 1.5; and `O=C(N/N=C\C(Br)=C\c1ccccc1)c1n[nH]c2c1CCCC2`, with 7.86 ± 1.6.
Then `Cc1ccc(O)c(NC(=O)CN(C)S(=O)(=O)c2ccc(Cl)cc2)c1`, with 15.1 ± 3.3.
Next, `CCc1cc2c(=O)c(-c3ccc4c(c3)OCCO4)coc2cc1OC`: 12.2 ± 0.77; `COc1ccc(-c2csc(-c3ccc(O)cc3)n2)cc1`: 8.78 ± 1.3.
Consider `COc1cc2ccccc2cc1C(=O)N/N=C/c1cccs1`, for which the “XBP1-RLuc splicing reporter activation” value turned out to be 3.81 ± 0.66.
Then `O=C(Nc1ccccc1O)c1ccc(NS(=O)(=O)c2cccc3cccnc23)cc1`, with 14.2 ± 3.7; and `O=C(N/N=C/c1cccc(O)c1O)c1ccccn1`, with 27 ± 0.75; and `NC(=O)c1c(NC(=O)c2cccc3ccccc23)sc2c1CCC2`, with 9.06 ± 0.86.
Next, `CCc1ccc(NC(=O)/C=C/c2ccco2)cc1`: 4.88 ± 0.83; `N#C/C(=C/c1ccc(O)c(O)c1)c1nc2ccccc2s1`: 19.7 ± 0.5.
Then `O=C(N/N=C/c1ccc(Cl)cc1Cl)c1ccc(O)c(O)c1`, with 10.6 ± 0.64; and `Cc1cc2nc(/C(C#N)=C/c3ccco3)[nH]c2cc1C`, with 4.3 ± 0.47.
With `O=c1[nH]c(/C=C2\C=Nc3ccccc32)c(O)n1-c1cccc(Cl)c1`, the “XBP1-RLuc splicing reporter activation” value was found to be 47.9 ± 7.7.
Then `CCOc1ccc(NC(=O)c2cccc(F)c2)c([N+](=O)[O-])c1`, with 1.77 ± 2.1; and `CCOc1ccc(/C=C(\C#N)c2[nH]nc(N)c2C#N)cc1OCC`, with 7.63 ± 1.
For `O=C(N/N=C/c1cccc(O)c1O)c1ccccc1I`, the “XBP1-RLuc splicing reporter activation” value came out at 11.2 ± 0.69.
